Laboratory results published in PubChem BioAssay (EPA / NIEHS).
Active and inactive are the calls of the source. The calls were made as follows: active = hit-call score of the fitted dose curve at least 0.9, where 1 is the maximum; inactive = score below 0.9.

How the values were obtained:
Conditions in all cases: mRNA level, 48 h; actives raise or lower the signal
BCL2L11 (gene 10018) = test: LTEA_HepaRG_BCL2L11: Life Technologies and Expression Analysis (LTEA) Assay for Bcl-2 (BCL2L11) gene using HepaRG (AID 2283473)
Summary of the method: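 Human hepatic HepaRG cultures are treated 48 h with test chemicals (maximum 100 uM, 0.5% DMSO vehicle). Expression of BCL2L11 is measured by qRT-PCR against ACTB, GAPDH and POLR2A, with activity in either direction scored relative to vehicle.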

[1] = read-out: Apolipoprotein A-V (APOA5) gene, APOA5 (gene 116519); test: LTEA_HepaRG_APOA5: Life Technologies and Expression Analysis (LTEA) Assay for Apolipoprotein A-V (APOA5) gene using HepaRG (AID 2283474)
Summary of the method: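 Concentration-response of APOA5 expression in HepaRG: eight half-log doses to 100 uM, 48 h, qRT-PCR normalized to ACTB/GAPDH/POLR2A, bidirectional fitting with 0.5% DMSO as baseline.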

[2] = read-out: Cytochrome P450 (CYP24A1), CYP24A1 (gene 1591); test: LTEA_HepaRG_CYP24A1: Life Technologies and Expression Analysis (LTEA) Assay for Cytochrome P450 (CYP24A1) using HepaRG (AID 2283478)
Summary of the method: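 Gene expression of CYP24A1 by TaqMan qRT-PCR in HepaRG after 48 h treatment, highest concentration 100 uM; activity fitted in both directions relative to DMSO vehicle.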

[3] = read-out: Cytochrome P450 (CYP1A2), CYP1A2 (gene 1544); test: LTEA_HepaRG_CYP1A2: Life Technologies and Expression Analysis (LTEA) Assay for Cytochrome P450 (CYP1A2) using HepaRG (AID 2283479)
Summary of the method: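 In duplicate wells, HepaRG cultures maintained in 0.5% DMSO were treated 48 h across an 8-point, half-log series topping at 100 uM; phenobarbital (1 mM) served as induction control. Expression was read by qRT-PCR.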

[4] = read-out: cysteine-aspartic acid protease (CASP8), CASP8 (gene 841); test: LTEA_HepaRG_CASP8: Life Technologies and Expression Analysis (LTEA) Assay for cysteine-aspartic acid protease (CASP8) using HepaRG (AID 2283480)
Summary of the method: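 Differentiated HepaRG cells in serum-free induction medium, 48 h exposure, eight-point half-log series from 100 uM in 0.5% DMSO, duplicates. CASP8 mRNA by qRT-PCR, normalized to ACTB, GAPDH, POLR2A; bidirectional fit versus DMSO.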

[5] = read-out: Cytochrome P450 (CYP2B6), CYP2B6 (gene 1555); test: LTEA_HepaRG_CYP2B6: Life Technologies and Expression Analysis (LTEA) Assay for Cytochrome P450 (CYP2B6) using HepaRG (AID 2283481)
Summary of the method: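 Human HepaRG, 48 h dosing, 0.5% DMSO vehicle, top dose 100 uM. CYP2B6 transcript by qRT-PCR, housekeeping-normalized, bidirectional curve fit.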

[6] = read-out: Cytochrome P450 2C19 (Homo sapiens) (UniProt P33261); test: LTEA_HepaRG_CYP2C19: Life Technologies and Expression Analysis (LTEA) Assay for CYP2C19 using HepaRG (AID 2283482)
Summary of the method: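 Endpoint: CYP2C19 mRNA change, bidirectional fit vs 0.5% DMSO. Cells: HepaRG, 48 h exposure, eight-point series topping at 100 uM. Quantitation: qRT-PCR normalized to ACTB, GAPDH, POLR2A.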

CYP2C8 (gene 1558) = test: LTEA_HepaRG_CYP2C8: Life Technologies and Expression Analysis (LTEA) Assay for CYP2C8 using HepaRG (AID 2283483)
Summary of the method: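 Differentiated HepaRG cells in serum-free induction medium exposed 48 h in duplicate to 8 half-log concentrations from 100 uM in 0.5% DMSO. CYP2C8 mRNA by qRT-PCR normalized to ACTB, GAPDH, POLR2A; bidirectional fit versus DMSO.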

CYP2C9 (gene 1559) = test: LTEA_HepaRG_CYP2C9: Life Technologies and Expression Analysis (LTEA) Assay for CYP2C9 using HepaRG (AID 2283484)
Summary of the method: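 Differentiated human HepaRG cells in serum-free induction medium were exposed 48 h to chemicals in 8-point half-log series from 100 uM (0.5% DMSO), in duplicate. CYP2C9 mRNA was measured by qRT-PCR, normalized to ACTB/GAPDH/POLR2A, with bidirectional fitting versus DMSO.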

CYP4A11 (gene 1579) = test: LTEA_HepaRG_CYP4A11: Life Technologies and Expression Analysis (LTEA) Assay for CYP4A11 using HepaRG (AID 2283486)
Summary of the method: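 Human hepatic HepaRG cultures receive duplicate 48 h exposures across a concentration-response series topping at 100 uM. Expression changes in CYP4A11 are measured by qRT-PCR relative to DMSO controls.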

[7] = read-out: DNA damage-inducible transcript 3 (DDIT3), DDIT3 (gene 1649); test: LTEA_HepaRG_DDIT3: Life Technologies and Expression Analysis (LTEA) Assay for DNA damage-inducible transcript 3 (DDIT3) using HepaRG (AID 2283488)
Summary of the method: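 Changes in DDIT3 transcript, in either direction relative to 0.5% DMSO vehicle, were quantified by TaqMan qRT-PCR after 48 h chemical exposure of HepaRG cells at 8 concentrations, maximum 100 uM.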

[8] = read-out: Pro-epidermal growth factor (Homo sapiens) (UniProt P01133); test: LTEA_HepaRG_EGF: Life Technologies and Expression Analysis (LTEA) Assay for Epidermal growth factor (EGF) using HepaRG (AID 2283489)
Summary of the method: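 Concentration-response mRNA assay: HepaRG cells dosed 48 h (max 100 uM, 0.5% DMSO), EGF measured by qRT-PCR and normalized to ACTB/GAPDH/POLR2A.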

[9] = read-out: Early growth response protein 1 (EGR1) transcription factor, EGR1 (gene 1958); test: LTEA_HepaRG_EGR1: Life Technologies and Expression Analysis (LTEA) Assay for Early growth response protein 1 (EGR1) transcription factor using HepaRG (AID 2283490)
Summary of the method: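 Differentiated HepaRG cells in serum-free induction medium exposed 48 hours, duplicate, to 8 half-log concentrations up to 100 uM in 0.5% DMSO. EGR1 mRNA measured by TaqMan qRT-PCR, normalized to ACTB, GAPDH, POLR2A; bidirectional fit versus DMSO.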

[10] = read-out: Cytochrome P450 3A4 (Homo sapiens) (UniProt P08684); test: LTEA_HepaRG_CYP3A4: Life Technologies and Expression Analysis (LTEA) Assay for CYP3A4 using HepaRG (AID 2283487)
Summary of the method: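 HepaRG, 48 h exposure, 8-pt CRC from 100 uM (half-log), 0.5% DMSO, duplicates; serum-free induction medium. Readout: CYP3A4 mRNA, qRT-PCR, ACTB/GAPDH/POLR2A normalization. Bidirectional fit vs DMSO.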

[11] = read-out: Ezrin (EZR), EZR (gene 7430); test: LTEA_HepaRG_EZR: Life Technologies and Expression Analysis (LTEA) Assay for Ezrin (EZR) using HepaRG (AID 2283491)
Summary of the method: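 Read-out is EZR transcript level by qRT-PCR, normalized to three housekeeping genes and fitted bidirectionally against the DMSO control. Human HepaRG cells received test chemicals for 48 h at eight half-log concentrations up to 100 uM in 0.5% DMSO.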

[12] = read-out: Cytochrome P450 3A7 (Homo sapiens) (UniProt P24462); test: LTEA_HepaRG_CYP3A7: Life Technologies and Expression Analysis (LTEA) Assay for CYP3A7 using HepaRG (AID 2283492)
Summary of the method: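 qRT-PCR of CYP3A7 in HepaRG lysates after 48 h treatment; concentration-response (8 points, max 100 uM) analysed bidirectionally relative to 0.5% DMSO controls.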

CYP2E1 (gene 1571) = test: LTEA_HepaRG_CYP2E1: Life Technologies and Expression Analysis (LTEA) Assay for CYP2E1 using HepaRG (AID 2283485)
Summary of the method: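 Differentiated HepaRG cells were treated in duplicate for 48 h with chemicals in 0.5% DMSO, from 100 uM downward in half-log dilutions. RNA was then analysed by qRT-PCR for CYP2E1 induction or loss.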

Caspase-3 (Homo sapiens) = Caspase-3 (Homo sapiens) (UniProt P42574); test: LTEA_HepaRG_CASP3: Life Technologies and Expression Analysis (LTEA) Assay for cysteine-aspartic acid protease (CASP3) using HepaRG (AID 2283477)
Summary of the method: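 Transcript-level assay: CASP3 mRNA in human HepaRG after 48 h treatment, eight half-log concentrations from 100 uM in 0.5% DMSO, quantified by qRT-PCR.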

Measured: AC50

Chain of Caspase-3 (Homo sapiens) (P42574 whole entry, looked up): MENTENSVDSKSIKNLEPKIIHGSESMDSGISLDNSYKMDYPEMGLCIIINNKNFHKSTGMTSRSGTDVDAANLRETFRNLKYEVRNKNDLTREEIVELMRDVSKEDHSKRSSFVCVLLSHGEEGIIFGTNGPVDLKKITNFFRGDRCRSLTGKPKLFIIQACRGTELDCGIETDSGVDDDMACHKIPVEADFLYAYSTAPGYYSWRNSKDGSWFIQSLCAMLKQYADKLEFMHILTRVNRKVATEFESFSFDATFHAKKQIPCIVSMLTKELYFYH
Chain of Cytochrome P450 2C19 (Homo sapiens) (P33261 whole entry, looked up): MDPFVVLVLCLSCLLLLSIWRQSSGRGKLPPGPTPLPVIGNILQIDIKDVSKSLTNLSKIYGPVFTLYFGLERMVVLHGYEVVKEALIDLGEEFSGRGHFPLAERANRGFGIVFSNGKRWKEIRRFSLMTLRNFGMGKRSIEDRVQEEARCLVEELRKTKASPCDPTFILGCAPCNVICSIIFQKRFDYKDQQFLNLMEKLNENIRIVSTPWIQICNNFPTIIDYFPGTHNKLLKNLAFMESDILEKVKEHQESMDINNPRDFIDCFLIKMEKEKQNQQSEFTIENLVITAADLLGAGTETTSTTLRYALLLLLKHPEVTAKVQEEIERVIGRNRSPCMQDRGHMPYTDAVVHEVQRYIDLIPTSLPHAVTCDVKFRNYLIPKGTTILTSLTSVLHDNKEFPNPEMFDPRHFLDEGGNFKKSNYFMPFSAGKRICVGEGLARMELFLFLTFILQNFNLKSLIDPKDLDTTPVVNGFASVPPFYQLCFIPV
Chain of Cytochrome P450 3A4 (Homo sapiens) (P08684 whole entry, looked up): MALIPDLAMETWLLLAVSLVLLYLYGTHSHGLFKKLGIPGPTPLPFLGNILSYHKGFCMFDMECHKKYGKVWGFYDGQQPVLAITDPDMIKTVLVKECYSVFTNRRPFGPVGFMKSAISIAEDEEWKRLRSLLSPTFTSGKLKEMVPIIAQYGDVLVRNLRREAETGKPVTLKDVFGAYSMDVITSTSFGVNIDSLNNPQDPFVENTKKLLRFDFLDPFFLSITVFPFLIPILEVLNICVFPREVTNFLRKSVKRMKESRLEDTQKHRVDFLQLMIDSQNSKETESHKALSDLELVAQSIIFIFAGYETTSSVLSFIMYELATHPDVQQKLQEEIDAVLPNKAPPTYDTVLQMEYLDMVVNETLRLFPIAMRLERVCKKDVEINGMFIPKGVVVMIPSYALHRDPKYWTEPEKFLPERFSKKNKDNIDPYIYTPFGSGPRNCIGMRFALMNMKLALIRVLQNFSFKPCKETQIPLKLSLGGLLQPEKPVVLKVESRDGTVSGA
Chain of Cytochrome P450 3A7 (Homo sapiens) (P24462 whole entry, looked up): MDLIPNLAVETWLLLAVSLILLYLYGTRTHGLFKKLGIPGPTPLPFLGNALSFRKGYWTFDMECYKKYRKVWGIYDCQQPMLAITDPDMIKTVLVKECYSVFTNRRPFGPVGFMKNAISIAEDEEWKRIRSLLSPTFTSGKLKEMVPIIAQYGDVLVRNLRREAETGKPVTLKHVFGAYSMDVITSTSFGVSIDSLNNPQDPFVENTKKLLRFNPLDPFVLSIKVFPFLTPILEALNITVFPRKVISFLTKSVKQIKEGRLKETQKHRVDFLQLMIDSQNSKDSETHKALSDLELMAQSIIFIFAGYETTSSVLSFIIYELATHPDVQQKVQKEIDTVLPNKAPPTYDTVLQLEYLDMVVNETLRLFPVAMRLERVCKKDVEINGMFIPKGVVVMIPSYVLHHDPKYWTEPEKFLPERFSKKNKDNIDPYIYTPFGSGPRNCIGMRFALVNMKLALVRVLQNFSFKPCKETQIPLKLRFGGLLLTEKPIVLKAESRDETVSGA

c1ccc2[nH]c(-c3cscn3)nc2c1
active: [3] 23.6 µM | [5] 16.5 µM | [6] 28.6 µM
not listed: [10] | [11] | [12] | CYP2E1 (gene 1571) | Caspase-3 (Homo sapiens)
inactive: all other assays above

CCNc1nc(N)nc(Cl)n1
active: [5] 6.87 µM | [6] 6.65 µM | [10] 3.18 µM | [12] 9.92 µM
not listed: [9] | CYP2E1 (gene 1571) | Caspase-3 (Homo sapiens)
inactive: all other assays above

COc1c(Cl)ccc(Cl)c1C(=O)O
not listed: [8] | [9] | [11] | Caspase-3 (Homo sapiens)
inactive: all other assays above

CC(C)(C)[C@@H](O)[C@@H](Cc1ccc(Cl)cc1)n1cncn1
active: [3] 50 µM | [5] 3.37 µM | [6] 7.33 µM | CYP4A11 (gene 1579) 50 µM | [10] 7.74 µM | [12] 5.85 µM
not listed: [9] | [11] | CYP2E1 (gene 1571) | Caspase-3 (Homo sapiens)
inactive: all other assays above

O=C(O)c1ccccc1
not listed: [9] | [11] | CYP2E1 (gene 1571) | Caspase-3 (Homo sapiens)
inactive: all other assays above

CCSC(=O)N(CC(C)C)CC(C)C
not listed: [9] | [11] | CYP2E1 (gene 1571) | Caspase-3 (Homo sapiens)
inactive: all other assays above

CCCCCOC(=O)COc1cc(N2C(=O)C3=C(CCCC3)C2=O)c(F)cc1Cl
active: [2] 0.00316 µM | [5] 25.9 µM | [10] 28 µM
not listed: [9] | [11] | CYP2E1 (gene 1571)
inactive: all other assays above

c1ccc(Nc2ccccc2)cc1
active: [5] 24.9 µM
not listed: CYP2C9 (gene 1559) | [9] | CYP2E1 (gene 1571)
inactive: all other assays above

CCCN(CCC)c1c([N+](=O)[O-])cc(C(F)(F)F)c(N)c1[N+](=O)[O-]
active: [1] 50 µM | [5] 3.15 µM | [6] 5.41 µM | CYP4A11 (gene 1579) 28.9 µM | [10] 7.3 µM | [8] 21.2 µM
not listed: [11] | CYP2E1 (gene 1571)
inactive: all other assays above

CCOC(=O)C(C)Oc1ccc(Oc2nc3ccc(Cl)cc3o2)cc1 (stereo not drawn)
active: [1] 11.5 µM | [5] 3.22 µM | [6] 14 µM | CYP2C9 (gene 1559) 19.6 µM
not listed: [9] | [11] | CYP2E1 (gene 1571)
inactive: all other assays above

CCCCOC(=O)[C@@H](C)Oc1ccc(Oc2ccc(C(F)(F)F)cn2)cc1
not listed: [9] | CYP2E1 (gene 1571) | Caspase-3 (Homo sapiens)
inactive: all other assays above

C[C@]12C[C@H](O)[C@H]3[C@@H](CCC4=CC(=O)CC[C@@]43C)[C@@H]1CC[C@@H]2C(=O)CO
inactive: BCL2L11 (gene 10018) | [1] | [2] | [4] | CYP4A11 (gene 1579) | [8]
active: [5] 50 µM | CYP2C8 (gene 1558) 50 µM | [12] 50 µM

CCN(Cc1c(F)cccc1Cl)c1c([N+](=O)[O-])cc(C(F)(F)F)cc1[N+](=O)[O-]
active: [1] 26.7 µM | [3] 13.3 µM | [5] 12.7 µM | [6] 12.9 µM | CYP4A11 (gene 1579) 36.3 µM | [10] 8.01 µM | [8] 14 µM
not listed: [9] | [11] | CYP2E1 (gene 1571)
inactive: all other assays above

C#CCOC(=O)[C@@H](C)Oc1ccc(Oc2ncc(Cl)cc2F)cc1
active: CYP4A11 (gene 1579) 19 µM | [12] 50 µM
not listed: [11] | CYP2E1 (gene 1571) | Caspase-3 (Homo sapiens)
inactive: all other assays above

CCCCCCC(C)OC(=O)COc1nc(F)c(Cl)c(N)c1Cl (stereo not drawn)
active: [5] 50 µM
not listed: CYP2C9 (gene 1559) | [10] | [11] | CYP2E1 (gene 1571)
inactive: all other assays above

CCC(C)OC(=O)N1CCCCC1CCO (stereo not drawn)
active: [5] 35 µM | [6] 50 µM | CYP2C9 (gene 1559) 4.74 µM | [10] 50 µM
not listed: [9] | [11] | Caspase-3 (Homo sapiens)
inactive: all other assays above
